Results on 10 compounds are retold here after PubChem BioAssay.

Assay [1] is described as follows: reducers of endogenous Her2 protein level, primary screen, SKBR3 breast tumor cells, AlphaScreen, ATP viability (AID 461;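 active means Her2 level under about 52% in both replicate screens, with viability over 70% of control, limit read from the data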;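 on Her2 level: lower value means less Her2 protein in the cells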;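 on viability: percent of carrier control wells set as 100% viability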). The settings on record: 18-24 h, measured here: SKBR3 viability, ATP luminescence, at 10 µM. Background: Bead proximity is the source of the signal in Alpha formats.
The target in assay [2] is Receptor tyrosine-protein kinase erbB-2 (Homo sapiens) (UniProt P04626). Described as above. The settings on record: 18-24 h, at 10 µM, stronger effect = lower value.
A short description of assay [3]: SK-BR-3 cell growth inhibitors, pilot screen, 24 h, human (AID 572;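 active means viability at or below 10% of carrier control in both of two separate runs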;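 further: compound exposure lasted between 18 and 24 h rather than exactly 24 h; 100% = carrier-treated control wells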). Particulars: SK-BR-3 viability, CellTiter-Glo luminescence, at 10 µM, stronger effect = lower value. A general note: In ATP-based viability assays light output follows the ATP content of the culture.
Assay [4] can be described thus: HUVEC growth inhibition – cell-based, human, primary screen (AID 575;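 active means viability at or below 30% in both replicate assays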;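 further: 100% = median of untreated cell wells with 0.1% DMSO on each plate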). Particulars: HUVEC proliferation, CellTiter-Glo luminescence, 72 h; at 10 µM; stronger effect = lower value.
Assay [5] is described as follows: growth inhibitors of H69AR lung tumor, primary screen, human, duplicate replicates (AID 580;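 active means viability at or under a set limit in both replicates, limit being median viability minus 3 SD, cut at about 48% in these data, passing the limit was not always enough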;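 further: 100% = mean luminescence of untreated wells and 0% = no signal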). Particulars: H69AR lung tumor cells viability, ATP luminescence, 72 h; at 10 µM; stronger effect = lower value.
Assay [6] is described as follows: reversal of MRP1-mediated doxorubicin resistance, pilot screen, H69AR cells, doxorubicin co-treatment (AID 601). The settings on record: CellTiter-Glo, 72 h, at 10 µM; for differential viability (reversal): stronger effect = higher value.
Assay [7] is described as follows: 384-well plate pilot, post-Golgi transport modulator project, inhibition of yeast transport mutant growth (AID 636; in the data active means inhibition above about 31%). Particulars: absorbance 615 nm, about 18 h, stronger effect = higher value.
Assay [8] in a line: growth suppression of yeast trafficking mutant, preliminary HTS, modulators of trafficking downstream of Golgi apparatus project, 1536-format plate, OD 615 nm (AID 637; in the data active means inhibition above about 30%). The settings on record: yeast transport mutant growth, absorbance 615 nm, 18 h; stronger effect = higher value.
The nature of assay [9]: OD615 S. cerevisiae growth inhibition, permissive medium, pilot counter-assay, permissive growth control for S. cerevisiae lifespan shortening project (AID 705;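 active means growth inhibition above 25% in both replicates, a cutoff set 3 SD above the mean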). The settings on record: OD615, 24 h, at 10 µM, stronger effect = higher value.
Assay [10] in a line: Restrictive medium S. cerevisiae growth inhibition, OD615, pilot screen of yeast lifespan reduction project, restrictive growth control (AID 706;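 active means growth inhibition above a set limit, 3 SD over mean compound inhibition, in both replicates, cut at about 43% in these data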;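 further: modified DeaD lifespan yeast strain shifted to restrictive glucose medium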). The settings on record: OD615, 48 h, at 10 µM, stronger effect = higher value.
Assay [11] in a line: viability gain of MRP-1-high H69AR cells under doxorubicin, pilot screen, MRP-1 activator project, CellTiter-Glo, duplicate (AID 807;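 active means viability increase at or above a cutoff of the median across tested compounds plus 3 SD, cut at about 8.5% in these data, passing the limit was not always enough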;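 further: compound pretreatment 18-22 h then 72 h combined with doxorubicin; 0% = doxorubicin alone and 100% = vehicle without doxorubicin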). Particulars: H69AR viability with doxorubicin, CellTiter-Glo luminescence; at 10 µM; stronger effect = higher value.
Assay [12] can be described thus: growth suppression of beta-catenin knockout HCT116, pilot screen, human colon tumor cells (AID 823;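 active means cell viability at or below a set limit in both duplicate runs, the limit being the all-compound median minus 4 SD, cut at about 23% in these data, passing the limit was not always enough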;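 further: 0% = wells killed by 20 µM Hyamine and 100% = untreated DMSO cell wells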). The settings on record: CellTiter-Glo, 60 h, at 10 µM, stronger effect = lower value.
Assay [13] in a line: inhibitors of the yeast RAM network, pilot screen, dse1pr::URA3 reporter, 5-FOA selection (AID 869;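 active means inhibition over a set limit, the all-compound mean plus 3 SD, in both replicate runs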;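 further: 0% = DMSO wells with no growth and 100% = 10 µM 1-NA-PP1 with full growth; RAM network block rescues cells from 5-FOA so hits raise OD615 growth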). The settings on record: S. cerevisiae dse1pr::URA3 5-FOA growth, OD615, 2 d; at 10 µM; stronger effect = higher value; strain carries analog-sensitive mutant Cbk1 kinase.
The nature of assay [14]: RAM signaling pathway blockade in yeast – S. cerevisiae, Pdr1DBD-CYC8 efflux-inhibited sensitized strain, primary screen (AID 1298;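 active means RAM network inhibition above 8.4% in each of two replicates, 3 SD over the compound average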;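 further: 0% = DMSO untreated cells without growth and 100% = 10 µM 1-NA-PP1 full growth; higher means more yeast growth rescued from 5-FOA killing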). The settings on record: S. cerevisiae cbk1-as DSE1-URA3 strain, 5-FOA growth OD615, 2 d; at 50 µM; stronger effect = higher value.
Assay [15] can be described thus: growth suppression of PTEN-deleted HCT116, pilot screen, cell-based, HCT116 clonal line, CellTiter-Glo (AID 824;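 active means viability at or below 27.92% in each of two runs, the all-compound median minus 4 SD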;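 further: 0% = 20 µM Hyamine control and 100% = vehicle cell control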). Particulars: 60 h, at 10 µM, stronger effect = lower value.
Where [16] appears, read: H69AR cells + 2 uM doxorubicin, measured here: viability with 2 uM doxorubicin, stronger effect = lower value.
Setting [17] is: H69AR cells, compound alone cytotoxicity.

Molecules are shown by their SMILES. Inconclusive results are not listed. Active and inactive are the calls of the source.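 How the source made its calls, unless noted: active means viability loss from added drug above about 55%, and viability with drug at most 40%, in both replicates (limit read from the data, passing the limit was not always enough); inconclusive means both conditions met in only one replicate; inactive means neither replicate meets both conditions.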

Chain of Receptor tyrosine-protein kinase erbB-2 (Homo sapiens) (P04626 whole entry, looked up): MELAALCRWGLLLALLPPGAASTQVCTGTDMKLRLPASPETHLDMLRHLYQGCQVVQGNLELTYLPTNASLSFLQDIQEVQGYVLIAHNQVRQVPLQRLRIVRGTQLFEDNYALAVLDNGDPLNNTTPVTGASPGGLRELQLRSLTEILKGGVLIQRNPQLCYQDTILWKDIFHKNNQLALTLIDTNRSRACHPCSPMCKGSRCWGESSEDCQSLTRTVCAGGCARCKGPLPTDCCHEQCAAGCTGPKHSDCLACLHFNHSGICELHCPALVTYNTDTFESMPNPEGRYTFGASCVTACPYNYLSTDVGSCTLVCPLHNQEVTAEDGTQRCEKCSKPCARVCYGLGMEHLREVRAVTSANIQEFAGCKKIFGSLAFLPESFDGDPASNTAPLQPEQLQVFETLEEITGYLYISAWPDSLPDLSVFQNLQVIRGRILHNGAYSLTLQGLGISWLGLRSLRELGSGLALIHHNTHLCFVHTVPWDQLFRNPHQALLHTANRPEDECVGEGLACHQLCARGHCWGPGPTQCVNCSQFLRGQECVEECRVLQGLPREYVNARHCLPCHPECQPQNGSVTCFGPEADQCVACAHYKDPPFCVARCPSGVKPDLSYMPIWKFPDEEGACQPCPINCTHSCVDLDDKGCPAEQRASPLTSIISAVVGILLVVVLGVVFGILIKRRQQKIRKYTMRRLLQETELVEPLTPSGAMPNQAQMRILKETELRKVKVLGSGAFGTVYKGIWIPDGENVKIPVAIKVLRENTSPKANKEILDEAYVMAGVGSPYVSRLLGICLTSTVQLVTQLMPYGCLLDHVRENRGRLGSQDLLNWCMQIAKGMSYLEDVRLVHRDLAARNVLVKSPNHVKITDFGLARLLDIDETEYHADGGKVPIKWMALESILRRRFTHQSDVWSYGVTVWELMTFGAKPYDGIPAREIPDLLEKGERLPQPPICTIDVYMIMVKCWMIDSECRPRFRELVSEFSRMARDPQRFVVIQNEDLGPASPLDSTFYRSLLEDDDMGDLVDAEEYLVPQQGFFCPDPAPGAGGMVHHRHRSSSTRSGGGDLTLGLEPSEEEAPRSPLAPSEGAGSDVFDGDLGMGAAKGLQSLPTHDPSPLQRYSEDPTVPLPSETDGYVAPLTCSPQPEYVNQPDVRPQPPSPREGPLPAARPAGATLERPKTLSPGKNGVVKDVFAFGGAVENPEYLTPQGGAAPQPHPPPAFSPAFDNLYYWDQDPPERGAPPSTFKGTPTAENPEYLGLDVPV

In the case of `COc1cc2[nH]c(=O)n(CCCCCC(=O)N3CCN(c4ccccn4)CC3)c(=O)c2cc1OC`, the viability in assay [1] is 104%; in [3] it was 104% (inactive); in [4], 100% (inactive); in [5], 89.3% (inactive); in [6] (setting [16]), 92.1%; in [6] (setting [17]), 89.3%. Besides, the viability in assay [12] is 73.2% (inactive). Also, the Her2 level in assay [2] is 92.5% (inactive). Besides, the differential viability (reversal) in assay [6] (H69AR cells + 2 uM doxorubicin) is -2.77% (inactive). Also, the inhibition in assay [7] is -5.95% (inactive); in assay [8], -4.83% (inactive); in assay [13] it was 1.7% (inactive). The growth inhibition in [9] is -9.93% (inactive); in [10] it was -5.11% (inactive). Further, the viability increase in assay [11] was -4.76% (inactive). Besides, the RAM network inhibition in assay [14] is 3.23% (inactive).
In the case of `COc1cccc(N(C(C)=O)c2nc(C)cc(C)c2C#N)c1`, the viability in assay [1] was 102%; in [3], 102% (inactive); in [4], 96.1% (inactive); in assay [5] it was 104% (inactive); in assay [6] (setting [16]), 95.3%; in [6] (setting [17]) it was 104%. For the same compound, the viability in [12] is 109% (inactive). The Her2 level in assay [2] was 87% (inactive). For the same compound, the differential viability (reversal) in assay [6] (H69AR cells + 2 uM doxorubicin) was 8.34% (inactive). In addition, the inhibition in assay [7] is -7.26% (inactive); in assay [8], -1.59% (inactive); in assay [13], 1.36% (inactive). The growth inhibition in [9] was -15.4% (inactive); in assay [10], 9.36% (inactive). Moreover, the viability increase in assay [11] was -0.35% (inactive). In addition, the RAM network inhibition in assay [14] is 2.39% (inactive).
For `CCCSc1nc2c(cnn2-c2ccc(C)cc2)c(=O)[nH]1`, the viability in assay [1] was 93%; in assay [3], 93% (inactive); in assay [4] it was 7.04% (active); in assay [5] it was 19.1% (active); in [6] (setting [16]) it was 22.6%; in assay [6] (setting [17]) it was 19.1%. For the same compound, the viability in [12] is 40.5% (inactive). The Her2 level in [2] is 99% (inactive). Further, in assay [6] (H69AR cells + 2 uM doxorubicin), the differential viability (reversal) was -3.51% (inactive). The values for the inhibition in [7], in [8] and in assay [13] were -2% (inactive), -2.62% (inactive) and 3.78% (inactive), respectively. Besides, the growth inhibition in assay [9] is -8.62% (inactive); in [10], 6.35% (inactive). Moreover, the viability increase in assay [11] was -8.01% (inactive). In addition, the RAM network inhibition in [14] was 4.52% (inactive).
Take `Cc1nc(NCc2ccc3c(c2)OCO3)c2oc3ccccc3c2n1`: the viability in assay [1] is 99%; in assay [3], 99% (inactive); in assay [4], 60% (inactive); in [5] it was 98.3% (inactive); in [6] (setting [16]), 107%; in [6] (setting [17]) it was 98.3%. Besides, in assay [12], the viability was 82.7% (inactive). In addition, the Her2 level in assay [2] is 104% (inactive). In [6] (H69AR cells + 2 uM doxorubicin), the differential viability (reversal) is -8.4% (inactive). For the same compound, the results for the inhibition in [7], in assay [8] and in [13] were -0.93% (inactive), -2.9% (inactive) and 0.65% (inactive), respectively. Besides, the growth inhibition in [9] is -23.6% (inactive); in assay [10], -6.14% (inactive). The viability increase in assay [11] was -0.11% (inactive). Further, the RAM network inhibition in assay [14] was 3.7% (inactive).
In the case of `c1ccc(-c2nnc(CSc3nncs3)o2)cc1`, the viability in assay [1] was 104%; in assay [3], 104% (inactive); in assay [4] it was 88.4% (inactive); in [5], 106% (inactive); in assay [6] (setting [16]) it was 92.9%; in [6] (setting [17]) it was 106%. For the same compound, the viability in assay [12] is 106% (inactive). For the same compound, the Her2 level in [2] was 86.5% (inactive). Also, the differential viability (reversal) in assay [6] (H69AR cells + 2 uM doxorubicin) was 13.6% (inactive). Further, the inhibition in assay [7] was -3.95% (inactive); in assay [8] it was -4.67% (inactive); in assay [13], 1.01% (inactive). Moreover, the growth inhibition in assay [9] is -16% (inactive); in assay [10], 8.37% (inactive). The viability increase in assay [11] was -0.84% (inactive). Also, in [14], the RAM network inhibition is 5.21% (inactive).
With `CCSc1oc(-c2ccco2)nc1S(=O)(=O)c1ccccc1`, the viability in assay [1] is 95%; in [3], 95% (inactive); in assay [4], 93.3% (inactive); in assay [5] it was 89.3% (inactive); in assay [6] (setting [16]), 87.2%; in [6] (setting [17]) it was 89.3%. In assay [12], the viability is 92.7% (inactive). The Her2 level in assay [2] is 93.5% (inactive). The differential viability (reversal) in assay [6] (H69AR cells + 2 uM doxorubicin) was 2.04% (inactive). Further, the inhibition is -5.95% (inactive) in assay [7], -8.33% (inactive) in [8] and 1.75% (inactive) in [13]. In addition, the growth inhibition in assay [9] was -16.4% (inactive); in assay [10], 11.4% (inactive). Further, the viability increase in assay [11] was -2.68% (inactive). For the same compound, the RAM network inhibition in [14] is 1.2% (inactive).
Turning to `CCOc1ccc(N(CC(=O)Nc2ccc(C)c(C)c2)S(=O)(=O)c2c(C)noc2C)cc1`, the viability in assay [1] is 101%; in assay [3], 101% (inactive); in assay [4], 68.8% (inactive); in [5], 53.8% (inactive); in assay [6] (setting [16]) it was 68.2%; in [6] (setting [17]) it was 53.8%. In [12], the viability was 27.4% (inactive). For the same compound, the Her2 level in [2] was 75% (inactive). Moreover, the differential viability (reversal) in assay [6] (H69AR cells + 2 uM doxorubicin) is -14.4% (inactive). Besides, the inhibition was -0.13% (inactive) in assay [7], 3.67% (inactive) in assay [8] and 1.85% (inactive) in assay [13]. In addition, the growth inhibition in assay [9] was 0.98% (inactive); in assay [10] it was -5.67% (inactive). Besides, the viability increase in [11] was -6.26% (inactive). For the same compound, in [14], the RAM network inhibition was 6.75% (inactive).
As to `O=C(NCCC1=CCCCC1)C1CCN(S(=O)(=O)c2cccc3cccnc23)CC1`, the viability in [1] is 104%; in assay [3], 104% (inactive); in [4], 89% (inactive); in [5], 97% (inactive); in assay [6] (setting [16]), 98.2%; in assay [6] (setting [17]) it was 97%. The viability in assay [12] is 93.3% (inactive); in assay [15] it was 91.6% (inactive). For the same compound, in [2], the Her2 level was 96% (inactive). In addition, in assay [6] (H69AR cells + 2 uM doxorubicin), the differential viability (reversal) was -1.27% (inactive). The inhibition in assay [7] is -2.27% (inactive); in [8] it was -0.82% (inactive); in assay [13], 0.885% (inactive). In addition, the growth inhibition was 6.61% (inactive) in assay [9] and -0.115% (inactive) in assay [10]. The viability increase in assay [11] was 4.13% (inactive). For the same compound, the RAM network inhibition in assay [14] is 1.51% (inactive).
Turning to `O=C(NC1CCCCCC1)c1c(F)c(F)c(F)c(F)c1F`, the viability was 76.5% in [1]; 76.5% (inactive) in assay [3]; 78.9% (inactive) in [4]; 101% (inactive) in assay [5]; 85.2% in assay [6] (setting [16]); 101% in [6] (setting [17]). Besides, the results for the viability in assay [12] and in assay [15] were 91.8% (inactive) and 93.5% (inactive), respectively. Moreover, in assay [2], the Her2 level was 92% (inactive). Besides, the differential viability (reversal) in assay [6] (H69AR cells + 2 uM doxorubicin) was 15.7% (inactive). For the same compound, the inhibition in [7] is 0.26% (inactive); in assay [8], -8.67% (inactive); in assay [13], 1.01% (inactive). Moreover, the growth inhibition in assay [9] was 4.54% (inactive); in [10] it was 7.52% (inactive). Further, in [11], the viability increase was -3.82% (inactive). Further, the RAM network inhibition in assay [14] was -1.79% (inactive).
As to `CCOCCCNC(=O)C(c1ccccc1)N(Cc1ccc2c(c1)OCO2)C(=O)CNC(C)=O` (configuration not stated), the viability in assay [1] was 100%; in assay [3], 100% (inactive); in assay [4] it was 97.7% (inactive); in assay [5], 105% (inactive); in [6] (setting [16]) it was 102%; in assay [6] (setting [17]) it was 105%. For the same compound, the viability in [12] is 98.6% (inactive). Also, in [2], the Her2 level was 108% (inactive). In [6] (H69AR cells + 2 uM doxorubicin), the differential viability (reversal) is 2.97% (inactive). Further, the inhibition was -6.3% (inactive) in assay [7], 1.59% (inactive) in assay [8] and 0.43% (inactive) in assay [13]. Also, the growth inhibition in assay [9] was 3.28% (inactive); in assay [10] it was -2.68% (inactive). For the same compound, the viability increase in [11] is -3.36% (inactive). In assay [14], the RAM network inhibition was 1.52% (inactive).

One may read the viability as a read-out of living cells in per cent, often relative to untreated cells. As a reminder, the inhibition is the change of the read-out against control, counted positive when it falls.
